p53ts 39C tox: cytotoxicity in p53ts cells at nonpermissive temperature | H1299-p53A138V viability at 39C, ATP luminescence, 24 h | Potency, µM (highest dose often 46.1 µM), actives largely listed as cytotoxic | 130,000 tested, 1.5% active | AID 902; also: nearly all actives have a fitted effect of over 55% in size
Peg3 imprint: inducers of genomic imprint erasure in mouse ES cells | Potency, µM (top dose mostly 60.7 µM), most hits filed as activators | 110,000 tested, 0.02% active | AID 1948 | mouse ES Peg3-LacZ reporter, beta-gal luminescence, 40 h
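Imprint erasure is scored as LacZ activity from the silenced maternal Peg3 allele in feeder-free female ES cells cultured 40 h with LIF. Luminescence is normalized to in-plate negative controls and fitted to the Hill equation.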
IkB sig inh: IkB pathway inhibition in ABC-DLBCL cells. ABC-DLBCL IkBa-CBG/CBR dual luciferase ratio, 4 h; response scale: scaled: untreated 0%, proteasome inhibitor 100%. Potency, µM (top dose mostly 57.1 µM). 110,000 tested, 0.04% active; active = well fitted curve in the direction sought with a large enough effect in the signal ratio, not every such curve was filed as active; inconclusive = small, poorly fitted or top-dose-only effect, or a change in a side signal; the % refers to the signal ratio;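 also: the direction sought is a rising ratio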
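Luminescence ratio of IκBα-fused green versus native red beetle luciferase in OCI-Ly3 cells, 4 h post-doxycycline with compound; red signal alone, scaled from basal (0%) to zero light (-100%), flagged nonspecific or cytotoxic effects.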
p53ts 32C kill: p53ts cell cytotoxicity, permissive temperature; H1299-p53A138V at 32C, ATP luminescence viability, 24 h; Potency, µM (series often up to 46.1 µM), most hits filed as cytotoxic; 130,000 tested, 0.93% active; AID 924; also: nearly all actives have a fitted effect of over 55% in size
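Viability by ATPlite luminescence after 24 h compound treatment (up to 46 uM) at the permissive 32C. Cells are H1299 carrying p53 A138V. Scale runs from DMSO basal to 100 uM tamoxifen as full kill; AC50 from Hill fits.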
Of the large screens only hits and unclear results are named; the others gave an inactive call. Most compounds without a hit are left out; they make up all but 1.7% or so of the library. Unless noted, calls follow the shape of the dose curve; as a rule, active = well fitted curve in the direction sought with a large enough effect; inconclusive = small, poorly fitted or top-dose-only effect, or another doubt; inactive = no such curve, though single readings can be large; an effect the other way counts as inactive or inconclusive.

CC(=O)Nc1ccc(SCC(=O)c2cc(C)n(Cc3cccs3)c2C)cc1	p53ts 39C tox 2.51µM, p53ts 32C kill 2.51µM
O=C(O)[C@H](C1NCCS1)N1Cc2ccccc2C1 (some centres not stated)	none (no result: p53ts 39C tox, IkB sig inh, p53ts 32C kill)
CC1(C)CC(=O)c2sc(NC(=O)CN3CCCCC3)nc2C1	none
Cc1ccc(Nc2ncnc3c2nc2n3CCCC2)c(Br)c1	p53ts 32C kill 10µM (no result: p53ts 39C tox, Peg3 imprint, IkB sig inh)
CCOc1ccc(C2=C(C(C)=O)Sc3nnc(C)n3N2C(C)=O)cc1	IkB sig inh inconclusive
O=C(/C=C/Nc1cccc(O)c1)c1ccccc1	p53ts 39C tox 7.94µM, IkB sig inh inconclusive, p53ts 32C kill 3.98µM
C[C@@]12C=Cc3occc3C1CC[C@@]13C[C@@H](CCC12)[C@@](O)(CO)C3 (some centres not stated)	none (no result: p53ts 39C tox, IkB sig inh, p53ts 32C kill)
O=C(O)c1cc(-c2ccc3cc4c(cc3c2)OCO4)nc2ccccc12	p53ts 39C tox 1.3µM, p53ts 32C kill 1.6µM
CCN(CC)COC(=S)S	none
CCCC(=O)NC(c1cccs1)c1cc([N+](=O)[O-])c2cccnc2c1O (configuration not stated)	none (no result: Peg3 imprint, IkB sig inh, p53ts 32C kill)
CC1(C)CC(=O)c2sc(NC(=O)c3cccs3)nc2C1	p53ts 39C tox 1.6µM, p53ts 32C kill 1.6µM (no result: Peg3 imprint, IkB sig inh)
COCCn1c(C)cc(C(=O)COC(=O)c2n[nH]c3ccccc23)c1C	p53ts 39C tox 2µM, IkB sig inh inconclusive, p53ts 32C kill 1µM
OCCN1CCN(CCC=C2c3ccccc3Sc3ccc(Cl)cc32)CC1	none
COc1ccccc1-c1cc(C(F)(F)F)nc(S(=O)(=O)CCCC(=O)Nc2ccc(F)c(Cl)c2)n1	p53ts 39C tox inconclusive, IkB sig inh inconclusive, p53ts 32C kill inconclusive
CN(C)c1ccc(/C=C2/C(=O)Nc3ccccc32)cc1	p53ts 39C tox 10µM, IkB sig inh inconclusive, p53ts 32C kill 10µM
CCc1ccc(S(=O)(=O)c2nnn3c2nc(Nc2ccc(NC(C)=O)cc2)c2sccc23)cc1	p53ts 39C tox 12.6µM, p53ts 32C kill inconclusive
O=[N+]([O-])c1cc(Cc2cc([N+](=O)[O-])c3cccnc3c2O)c(O)c2ncccc12	IkB sig inh 5.01µM
O=C(Nc1cnn(Cc2ccc(F)cc2)c1)c1cc(-c2ccc(Br)cc2)on1	none
O=C(c1cccs1)c1ccc(-c2cccs2)s1	p53ts 39C tox 10µM, IkB sig inh inconclusive, p53ts 32C kill 7.9µM
COc1ccccc1C(=O)Nc1ccc(OCc2cc(=O)n3cccc(C)c3n2)cc1	none
CCCN(CCC)C(=O)Cn1c(=O)n(-c2ccc(OC)cc2)c(=O)c2ccc(C(=O)NCc3ccc(C)cc3)cc21	none
CCNc1ncc2nc(-c3ccc(Cl)cc3)c(=O)n(-c3ccc(OC)cc3)c2n1	none
OC(CN1CCNCC1)Cn1c2ccc(Br)cc2c2cc(Br)ccc21 (configuration not stated)	p53ts 39C tox 12.6µM, p53ts 32C kill inconclusive (no result: IkB sig inh)
COCCn1c(C)cc(C(=O)COC(=O)c2c(C)nn(Cc3ccccc3)c2C)c1C	IkB sig inh inconclusive
COCCn1c(=O)c(-c2ccc(Cl)cc2)nc2cnc(Oc3cccc(Cl)c3)nc21	none
Cc1nc(NC2CCCCC2)c2nc(-c3ccccc3)n(CCN3CCCC3)c2n1	none (no result: IkB sig inh)
Cc1c(C(=O)N2CCc3ccccc3C2)sc2nc(-c3ccccc3)cn12	IkB sig inh inconclusive
CC12C(=O)OC(=O)C1(C)C1CCC2O1 (configuration not stated)	none (no result: IkB sig inh)
CCN(c1cccc(C)c1)C(CNS(=O)(=O)c1ccccc1)c1ccccc1 (configuration not stated)	p53ts 39C tox 12.6µM, IkB sig inh inconclusive
COc1ccc(Oc2ncc3nc(-c4cc(F)cc(F)c4)c(=O)n(C[C@H]4CCCO4)c3n2)cc1	none
c1ccc(-c2cn3c4c(sc3n2)CCCC4)cc1	p53ts 39C tox 0.63µM, IkB sig inh inconclusive, p53ts 32C kill 1µM
COc1ccccc1NS(=O)(=O)c1cc(C(=O)O)ccc1F	none (no result: Peg3 imprint, IkB sig inh)
CCCc1nn2c(=O)cc(COC(=O)c3ccccc3NC(=O)c3ccc(OCC)cc3)nc2s1	p53ts 39C tox 10µM
CN1C[C@H](C(=O)N[C@]2(C)O[C@@]3(O)[C@H]4CCCN4C(=O)[C@@H](Cc4ccccc4)N3C2=O)C[C@H]2c3cccc4[nH]cc(c34)C[C@@H]21	none (no result: p53ts 39C tox, Peg3 imprint, p53ts 32C kill)
Ic1ccc2c(c1)N(c1ccccc1)c1cc(Nc3ccc4nc5ccc(I)cc5[n+](-c5ccccc5)c4c3)ccc1N2	none
Cc1ccc(C)c(N2CCN(CCCNC(=O)c3ccc4nc(N5CCC(C)CC5)sc4c3)CC2)c1	p53ts 39C tox 12.6µM, IkB sig inh inconclusive
COc1ccc([C@@H]2CC(=O)c3c(O)cc(O[C@@H]4O[C@@H](CO[C@@H]5O[C@@H](C)[C@@H](O)[C@@H](O)[C@H]5O)[C@@H](O)[C@@H](O)[C@H]4O)cc3O2)cc1O	none (no result: p53ts 39C tox, Peg3 imprint, p53ts 32C kill)
O=C(Cn1cnc2onc(-c3ccc(F)cc3)c2c1=O)Nc1ccc(F)c(Cl)c1	p53ts 39C tox 13µM, IkB sig inh inconclusive
CCOc1ccc(NC(=O)Cn2c(=O)n(Cc3ccc(C(=O)NCc4ccc5c(c4)OCO5)cc3)c(=O)c3ccccc32)cc1	none
Cc1ccc(NC(=O)c2cccc(Cl)c2)nc1	none

Bioassay records (PubChem BioAssay)
